Publication PMC4336329 (PLoS ONE, 2015)
The campaign covered roughly 310,000 compounds. About 14,000 (4.5%) showed an effect of 50% or more. The effect is printed as a negative number. What follows is part of a selection rich in strong results, with near analogues and random picks from the rest.

The compounds below were run against human ether-à-go-go-related gene (hERG) potassium channel (human, UniProt Q12809) (assay: primary screen, population patch clamp on CHO cells stably expressing hERG; higher = less effect of the substance).
Sequence of human ether-à-go-go-related gene (hERG) potassium channel (Q12809 whole entry, looked up): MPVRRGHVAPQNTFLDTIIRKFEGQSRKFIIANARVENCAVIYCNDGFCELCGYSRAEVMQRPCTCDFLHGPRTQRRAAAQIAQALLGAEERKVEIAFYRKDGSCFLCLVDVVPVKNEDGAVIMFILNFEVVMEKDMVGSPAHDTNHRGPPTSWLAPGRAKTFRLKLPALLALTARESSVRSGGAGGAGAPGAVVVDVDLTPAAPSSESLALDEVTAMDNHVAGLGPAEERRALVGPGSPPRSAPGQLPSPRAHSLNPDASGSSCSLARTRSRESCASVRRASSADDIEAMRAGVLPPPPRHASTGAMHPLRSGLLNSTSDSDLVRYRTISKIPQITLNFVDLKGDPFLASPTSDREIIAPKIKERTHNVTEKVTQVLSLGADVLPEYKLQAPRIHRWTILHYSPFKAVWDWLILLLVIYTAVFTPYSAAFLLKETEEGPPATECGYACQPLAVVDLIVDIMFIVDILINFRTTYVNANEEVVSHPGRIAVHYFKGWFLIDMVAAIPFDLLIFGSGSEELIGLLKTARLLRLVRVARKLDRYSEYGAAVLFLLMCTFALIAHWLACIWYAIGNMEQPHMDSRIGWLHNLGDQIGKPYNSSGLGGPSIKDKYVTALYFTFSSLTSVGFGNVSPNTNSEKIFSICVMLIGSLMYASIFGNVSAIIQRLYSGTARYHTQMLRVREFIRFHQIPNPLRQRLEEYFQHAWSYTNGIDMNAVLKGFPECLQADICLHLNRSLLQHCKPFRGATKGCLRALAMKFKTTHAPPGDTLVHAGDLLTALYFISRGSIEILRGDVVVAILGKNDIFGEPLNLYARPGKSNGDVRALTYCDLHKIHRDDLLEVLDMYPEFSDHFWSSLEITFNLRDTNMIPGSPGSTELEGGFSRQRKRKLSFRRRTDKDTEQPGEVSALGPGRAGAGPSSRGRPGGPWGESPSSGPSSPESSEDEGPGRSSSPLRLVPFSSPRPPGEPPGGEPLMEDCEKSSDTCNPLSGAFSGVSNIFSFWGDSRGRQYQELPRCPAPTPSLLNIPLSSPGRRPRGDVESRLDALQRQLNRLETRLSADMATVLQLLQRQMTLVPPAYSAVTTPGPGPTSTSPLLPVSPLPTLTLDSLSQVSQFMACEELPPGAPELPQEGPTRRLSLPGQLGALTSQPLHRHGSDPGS
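Note: peak tail current of the secondary pulse compared with the same well before compound.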

SMILES	hERG current change (%, negative = inhibition) at 10uM [%]
O=[N+]([O-])c1ccc(Sc2n[nH]c(-c3ccco3)n2)nc1	-0.59
O=C(c1ccccc1-c1nc2ccccc2[nH]1)N1CCOCC1	-5.47
COc1cc(CCC(=O)Nc2nccs2)cc(OC)c1OC	3.1
CCC(C)CN1CCC(CO)(Cc2ccccc2Cl)CC1 (stereo not shown)	-30
CC(C)(CN1CCN(Cc2ccccc2)CC1)NS(=O)(=O)c1ccc(Cl)cc1	-74.7
CCN1CCN(S(=O)(=O)c2ccc(Cl)c(C(=O)N(C)Cc3cccs3)c2)CC1	-14.6
CN(Cc1ccccc1)C(=O)C1CCN(S(=O)(=O)c2cc([N+](=O)[O-])ccc2Cl)CC1	-54.6
O=[N+]([O-])c1ccc(Oc2c(F)c(F)nc(N3CCCC3)c2F)cc1	-19.7
O=C1c2cccc(OCC(=O)N3CCCc4ccccc43)c2CCN1Cc1ccc(Br)cc1	6.7
CCCCCN(C(=O)CCC(=O)OCC(=O)c1ccc(C(C)(C)C)cc1)c1c(N)n(CCCC)c(=O)[nH]c1=O	-33.7
O=[N+]([O-])c1ccccc1CSc1nnc2ccccn12	-0.991
OC(CSc1ccc(F)cc1)CN1CCN(c2ccccc2)CC1 (stereo not shown)	-41.7
CC(C)n1cc(CN2CCC(Oc3ccc(C(=O)N4CCCC4)cc3)CC2)cn1	-9.96
Fc1ccccc1CNc1nc(-c2cccnc2)nc2ccccc12	17.8
CCc1cc(C(=O)Cc2ccc(F)cc2)c(O)cc1O	-12.7
O=C(Nc1cc(C(F)(F)F)ccc1N1CCOCC1)c1ccccc1	12.6
COc1cc(NC(=O)CCCNC(=O)Cn2cnc3sc4c(c3c2=O)CCCC4)cc(OC)c1OC	29.6
O=C(CSc1nc2ccsc2c(=O)n1CC1CCC(C(=O)O)CC1)c1ccc(Cl)cc1 (stereo not shown)	33.9
Cc1c(Br)c([N+](=O)[O-])nn1CC(=O)NCc1ccccc1	-2.99
Cn1c(O)c(C=NCCN2CCN(C(=O)Nc3ccccc3)CC2)c(=O)n(C)c1=O	13.1
O=C1CC(C(=O)N2CCc3ccccc32)CN1c1ccc(F)cc1 (stereo not shown)	-55.3
COc1cc(SC)ccc1C(=O)N1CCN(S(=O)(=O)/C=C/c2ccccc2)CC1	-56.5
COc1ccc(NC(=O)CSc2c3c(nc4ccccc24)CCCC3)c(OC)c1	-47.5
CS(=O)(=O)N1CCC(Oc2cccc(C(=O)NCCCC3CCCC3)c2)CC1	-30.3
CC(=O)OCC1(C)CN(c2ccccc2)NC1=O (stereo not shown)	13.7
O=S(=O)(/N=C(/Nc1ccc(F)cc1F)c1ccccc1)c1ccc(Br)cc1	12.3
CCOc1ccc(C(=O)OCC(=O)NCCCc2ccccc2)cc1	0.425
O=C(NCc1ccccc1)c1cccc(NS(=O)(=O)c2cccc3cccnc23)c1	6.09

SMILES	hERG current change (%, negative = inhibition) at 10uM [%]
Cc1ccc2c(c1)N(Cc1cccc(C#N)c1)C=NS2(=O)=O	9.38
CSc1nnc(-c2ccc(S(=O)(=O)N3CCOCC3)cc2)n1C	-25
O=C(CSc1nc2c(sc3ccccc32)c(=O)n1CCc1ccccc1)NCc1ccco1	-8.32
CCC(C)NC(=O)Cn1cc2c(n1)CCC(C)C2 (stereo not shown)	13.8
CN(C)CCCNc1nc(-c2ccccc2)nc2ccccc12.Cl	-13.5
CCC1CCCCN1CCCNC(=O)c1cn(CC)c2ccc(S(=O)(=O)N(C)C3CCCCC3)cc2c1=O (stereo not shown)	-79.8
Cl.OC(CNC1CCCC1)COc1ccccc1Br (stereo not shown)	7.79
O=C(COc1ccc(Cl)cc1)NCCS(=O)(=O)N1CCN(c2ccccc2F)CC1	5.38
O=C(Nc1ccnn1C1CCN(Cc2cc(Cl)ccc2O)CC1)C1CC1	-55
COC(=O)c1ccc(/C=C/c2c(-c3ccc(OC)cc3)oc3ccccc23)cc1	7.39
CCCCCCNS(=O)(=O)c1ccc(Cl)s1	-12.9
COc1ccc(C(=O)COC(=O)CCn2nnc(-c3cccs3)n2)cc1	10.6
CCN(c1cccc(C)c1)S(=O)(=O)c1nnc(NC(=O)c2ccco2)s1	3.8
Cc1cccc(N2CCN(C(=O)c3ccc(CS(=O)Cc4cccc(Cl)c4)o3)CC2)c1C (stereo not shown)	-13.5
CC1=C(C(=O)OCc2ccccc2)C(c2ccccc2[N+](=O)[O-])NC(=O)N1C (stereo not shown)	1.71
Cc1ccc(C(C)C)c(OCc2nn(CC(=O)c3ccc(OC(F)F)cc3)c3[n+]2CCCCC3)c1.[Br-]	-72.5
Cn1cc(S(=O)(=O)N2CCOCC2)cc1C(=O)Nc1ccc(Cl)cc1	-51
O=C(CCC1N=C2c3ccccc3N=C(SCC(=O)NCC3CCCO3)N2C1=O)NCc1ccc(F)cc1 (stereo not shown)	2.89
O=C(c1ccc(OC2CCN(Cc3ccccc3C(F)(F)F)CC2)cc1)N1CCCCC1	2.01
NC(=O)C1CCN(c2oc(-c3ccccc3)nc2S(=O)(=O)c2ccc(Br)cc2)CC1	-55.9
O=C(/C=C/c1ccco1)NC(=S)Nc1ccccn1	-3.42
O=C(NCc1ccc(Cl)cc1)C1CCN(C(=O)c2ccco2)CC1	-41.4
CCCc1cc(=O)[nH]c(Nc2ccc(Cl)cc2)n1	6.28
CC(=O)Nc1ccc(NC(=O)C(C)OC(=O)c2c(C)nn(-c3ccccc3)c2Cl)cc1 (stereo not shown)	-14.8
Clc1ccc(CSc2nnc(-c3ccncc3)o2)c(Cl)c1	0.528
Cn1nc(C(F)(F)F)c(-c2ccccc2)c1NC(=O)CSCC(=O)O	12.2
Cc1ccc(C(=O)NCCCN2CCOCC2)cc1	3.81
